Compound activity: PubChem, National Center for Advancing Translational Sciences (NCATS)
GLP1R inv ag = inverse agonists of human GLP-1 receptor | P43220 | AID 624417 | HEK293 GLP-1R CRE-luciferase, luminescence, 24 h; GLP-1R form is constitutively active | 410,000 tested, 1.6% active | Potency, µM (titrated, usually from 38.3 µM), for inactives: top-dose activity change, negative = inhibition, most hits filed as inhibitors; also: % is scaled to controls: 0 for no effect and ±100 for the full control effect; nearly all actives have a fitted effect of over 55% in size
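HEK293 cells stably co-expressing constitutively active GLP-1R and a cAMP-responsive luciferase reporter were seeded in DMEM with 10% Nu serum, given compounds after 12 h, and incubated 24 h at 37 deg C. Luminescence was then read.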
VP16 counter = Gal4-VP16 reporter inhibition counter-screen; Drosophila S2 Gal4-VP16 UAS-luciferase, luminescence, 20 h; Potency, µM (top dose mostly 53.6 µM), for inactives: at the top dose activity, negative = inhibition, hits mostly inhibitors; 310,000 tested, 3.5% active;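 also: Gal4-VP16 expression switched on by copper sulfate through the metallothionein promoter; % is scaled to controls: 0 for no effect and ±100 for the full control effect; nearly all actives have a fitted effect of over 50% in size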
GLP1R cytotox = cytotoxicity in counter-screen for GLP-1R inverse agonists; HEK293 cAMP-luciferase reporter cells, luminescence, 24 h; Potency, µM (titrated, usually from 38.3 µM), for inactives: at the highest dose activity change, negative = inhibition, hits mostly inhibitors; 410,000 tested, 0.13% active; AID 624418;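 also: loss of luciferase light is scored as toxicity; % is scaled to controls: 0 for no effect and ±100 for the full control effect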
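Here, cytotoxicity is scored as loss of luminescence. The MLSMR collection was tested on cells seeded in medium containing 10% Nu serum, with a 24 hr compound exposure preceded by 12 hours of culture.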
RORgamma inh = inhibitors of mouse ROR gamma transcriptional activity; P51450; Drosophila S2 Gal4-RORgamma UAS-luciferase reporter, 20 h; Potency, µM (titrated, usually from 53.6 µM), without a hit: at the highest dose activity change, negative = inhibition, most hits filed as inhibitors; 310,000 tested, 5.4% active; AID 2551; also: % is scaled to controls: 0 for no effect and ±100 for the full control effect; nearly all actives have a fitted effect of over 60% in size
Target sequence (P51450 whole entry, looked up, the tested form may be a part): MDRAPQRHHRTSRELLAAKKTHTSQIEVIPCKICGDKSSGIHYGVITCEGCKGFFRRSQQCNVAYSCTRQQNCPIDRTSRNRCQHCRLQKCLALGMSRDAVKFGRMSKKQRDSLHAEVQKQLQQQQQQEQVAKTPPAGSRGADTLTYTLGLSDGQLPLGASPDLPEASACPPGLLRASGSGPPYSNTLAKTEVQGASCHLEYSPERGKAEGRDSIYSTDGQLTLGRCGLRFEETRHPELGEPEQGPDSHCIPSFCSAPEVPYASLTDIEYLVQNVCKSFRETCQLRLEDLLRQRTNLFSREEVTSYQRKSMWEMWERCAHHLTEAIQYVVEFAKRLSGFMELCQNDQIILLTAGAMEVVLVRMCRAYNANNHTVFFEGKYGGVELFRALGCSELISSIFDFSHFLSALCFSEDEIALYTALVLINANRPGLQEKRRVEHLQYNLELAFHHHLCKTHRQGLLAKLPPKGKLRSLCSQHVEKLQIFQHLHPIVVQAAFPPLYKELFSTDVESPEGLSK
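Using a luciferase readout, inhibitors were identified by reduced reporter activity in Drosophila cells coexpressing a copper-inducible Gal4–ROR gamma fusion and UAS-driven Photinus luciferase, incubated 20 hr after 700 uM copper sulfate.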
GLP-1R agonist = agonists of human GLP-1 receptor; P43220; HEK293 GLP-1R CRE-luciferase, luminescence, 4-6 h; cells express a hypersensitive GLP-1R form; Potency, µM (highest dose often 45.6 µM), without a hit: top-dose activation, usual class: activators; 380,000 tested, 0.007% active; AID 624172; also: % of control where 0% means no effect
Numbers without * were called inactive; [ ] = remark or other dose. Compounds with a hit are over-represented: about 5.9% of the library has one in this group of screens. Calls follow the shape of the dose curve; as a rule, active = well fitted curve in the direction sought with a large enough effect; inconclusive = small, poorly fitted or top-dose-only effect, or another doubt; inactive = no such curve, though single readings can be large; an effect the other way counts as inactive or inconclusive. Potency is read from the fitted curve at half-maximal effect.

Screening O=C(Cc1ccccc1F)Nc1nc2ccccc2[nH]1 returned GLP1R inv ag -15%, VP16 counter inconclusive, GLP1R cytotox -7%, RORgamma inh 10µM* and GLP-1R agonist 7%.
`C#CC(=O)N(c1ccc(OC)c(OC)c1)C(C(=O)NC1CCCC1)c1cccs1` (stereo unspecified) gave GLP1R inv ag inconclusive, VP16 counter 8.9µM*, GLP1R cytotox inconclusive, RORgamma inh 2.5µM* and GLP-1R agonist -35%.
Cc1ccc(CN2CCC(CNc3ncnc4onc(-c5ccc(Cl)cc5)c34)CC2)cc1 was read as GLP1R inv ag 5%, GLP1R cytotox 1% and GLP-1R agonist 0%.
For O=C(Nc1cccc(Cl)c1)Nc1sccc1-c1nc2ccccc2s1 the results were GLP1R inv ag inconclusive, VP16 counter 19%, GLP1R cytotox 8%, RORgamma inh inconclusive and GLP-1R agonist 6%.
Screening C[C@@]12C=Cc3occc3C1CC[C@@]13C[C@@H](CCC12)[C@@](O)(CO)C3 (stereo partly specified) returned VP16 counter -26% and RORgamma inh -35%.
`Cc1ccc(Nc2c([N+](=O)[O-])ccc3c2=NC2(CCCCC2)N=3)cc1` gave GLP1R inv ag 27%, VP16 counter -16%, GLP1R cytotox -21%, RORgamma inh 7.9µM* and GLP-1R agonist 2%.
Screening CC1(C)CC(=O)c2cnn(-c3nc4ccccc4[nH]3)c2C1 returned GLP1R inv ag 2%, VP16 counter inconclusive, GLP1R cytotox -10%, RORgamma inh 8.9µM* and GLP-1R agonist 15%.
For COc1ccccc1C(=O)NC1=NC(c2ccc(Br)cc2)CC(=O)N1 (stereo unspecified) the results were GLP1R inv ag 1% and GLP1R cytotox -4%.
For Cc1ccc(OCc2n[nH]c(=S)n2-c2ccc(Br)cc2)cc1 the results were GLP1R inv ag -17%, VP16 counter 5.6µM*, GLP1R cytotox -3%, RORgamma inh 2.2µM* and GLP-1R agonist -3%.
`Cc1cccc(C)c1OC(=O)CSc1nnc(CNC(=O)c2ccccc2)o1` gave GLP1R inv ag -6% and GLP1R cytotox 6%.
`CCc1ccc(NC(=S)NCc2cccnc2)cc1` gave GLP1R inv ag 7%, VP16 counter 17%, GLP1R cytotox -8%, RORgamma inh -9% and GLP-1R agonist 13%.
For CC1(C)CC[C@]2(C)CC[C@@]3(C)C(=CCC4[C@@]5(C)CCC(O)C(C)(C)C5CC[C@@]43C)C2C1 (stereo partly specified) the results were VP16 counter -3% and RORgamma inh 11%.
Screening CCn1c(-c2cc(OC)c(OC)c(OC)c2)n[nH]c1=S returned GLP1R inv ag 43%, VP16 counter 19%, GLP1R cytotox -12%, RORgamma inh inconclusive and GLP-1R agonist 2%.
NC(=O)C(c1ccc(Br)cc1)c1ccc(C(=O)c2ccccc2)cc1 (stereo unspecified) was read as GLP1R inv ag 11µM*, VP16 counter -1%, GLP1R cytotox -6%, RORgamma inh inconclusive and GLP-1R agonist 8%.
`COc1cccc(-c2nc(NCc3cccnc3)c3ccccc3n2)c1` gave VP16 counter -9% and RORgamma inh -23%.
Screening CCNc1ncc2nc(-c3cc(F)cc(F)c3)c(=O)n(C3CC3)c2n1 returned VP16 counter -2% and RORgamma inh 18%.
Cc1cccc(N2CCN(C(=O)CCN3C(=S)NC(C)(C)CC3C)CC2)c1C (stereo unspecified) was read as GLP1R inv ag 2%[0.307 µM], VP16 counter inconclusive, GLP1R cytotox -9%[0.307 µM], RORgamma inh 4.5µM* and GLP-1R agonist -11%.
Screening CCNC(=S)NNC(=O)c1cc(C)nc2ccccc12 returned GLP1R inv ag -8%, VP16 counter inconclusive, GLP1R cytotox 2%[1.53 µM], RORgamma inh inconclusive and GLP-1R agonist -4%.
`C/C(=N\Nc1nc(C)cc(-c2ccccc2)n1)c1ccccc1` gave GLP1R inv ag inconclusive, VP16 counter 5µM*, GLP1R cytotox inconclusive, RORgamma inh 3.5µM* and GLP-1R agonist 0%.
`CN(Cc1ccccc1)S(=O)(=O)c1ccc(NC(=S)NC(=O)C2CCCC2)cc1` gave GLP1R inv ag inconclusive, VP16 counter inconclusive, GLP1R cytotox -37%, RORgamma inh 5µM* and GLP-1R agonist -14%.
COc1ccc(-c2nn(-c3ccccc3)cc2/C=N/NC(N)=S)cc1OC was read as GLP1R inv ag inconclusive, VP16 counter 1µM*, GLP1R cytotox inconclusive, RORgamma inh 1.1µM* and GLP-1R agonist 4%.
For CCN1C(=O)CC(N2CCC(C(=O)N3CCOCC3)CC2)C1=O (stereo unspecified) the results were GLP1R inv ag -7%, VP16 counter 2%, GLP1R cytotox -12%, RORgamma inh -37% and GLP-1R agonist -3%.
`CCOC(=O)c1c(C)[nH]c(CCC(=O)NCc2ccc(CC)cc2)c1C` gave GLP1R inv ag -13% and GLP1R cytotox 3%.
`COc1cc(C(=O)N/N=C(\C)Cn2nc([N+](=O)[O-])cc2C)ccc1O` gave GLP1R inv ag 32%, VP16 counter -15%, GLP1R cytotox 0%, RORgamma inh inconclusive and GLP-1R agonist -1%.
CCc1nc2cccnc2n1-c1ccc(CC(=O)Nc2ccccc2Cl)cc1 was read as GLP1R inv ag 3% and GLP1R cytotox 11%.
`O=C1CSC(=NC2CCCCC2)N1` gave GLP1R inv ag 3%, VP16 counter inconclusive, GLP1R cytotox 18%, RORgamma inh inconclusive and GLP-1R agonist -6%.
CC(C)(C)c1ccccc1NC(=S)NC1CCCC1 was read as GLP1R inv ag inconclusive, VP16 counter 3.5µM*, GLP1R cytotox inconclusive, RORgamma inh 4.5µM* and GLP-1R agonist 2%.
CN1[C@@H]2CC[C@H]1CC(OC(=O)[C@@H](O)c1ccccc1)C2 (stereo partly specified) was read as VP16 counter 1%, RORgamma inh -18%[10 µM] and GLP-1R agonist 19%.
For O=C(N/N=C/c1ccccn1)c1cc(-c2ccc(Br)cc2)nc2ccccc12 the results were GLP1R inv ag inconclusive, VP16 counter 1.1µM*, GLP1R cytotox inconclusive, RORgamma inh 0.63µM* and GLP-1R agonist 1%.
C=CCn1c(SCC(=O)c2[nH]c(C)c(C(=O)OCC)c2C)nc2scc(-c3ccc(OC)c(OC)c3)c2c1=O was read as GLP1R inv ag 32%, VP16 counter 10µM*, GLP1R cytotox -22%, RORgamma inh 10µM* and GLP-1R agonist 10%.
Screening COCCn1c(=O)c(CCc2ccccc2)nc2cnc(N(C)C)nc21 returned VP16 counter 19% and RORgamma inh 14%.
Screening COc1c(CO)cc(CO)cc(CO)c1=O returned VP16 counter 7% and RORgamma inh 7%.
